Sa ugtP lethal = kills S. aureus RN4220 lacking UgtP. growth inhibition, % (test concentration not listed). S. aureus RN4220 ugtP deletion, OD600 growth, 16 h. 0.54% of 330,000 active. AID 1259309; in the data active means growth inhibition above about 68%;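 further: plate controls were untreated wells for no effect and antibiotic for full effect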
BJeLR viability = BJeLR cell viability loss | BJeLR (HRASV12) viability, CellTiter-Glo ATP luminescence, 48 h | inhibition, % (concentration not given with the values) | 0.17% of 300,000 active; in the data active means inhibition above about 50%; inconclusive means no clear call, values can overlap the other calls
CCHF vOTU inh = blocks the CCHF virus ovarian tumor domain protease. CCHFV vOTU protease, Pep-AMC fluorescence. AID 651958. inhibition, % at 11.5 µM. 0.55% of 370,000 active; in the data active means inhibition above about 30%; further: 0% = vehicle wells with enzyme and 100% = no enzyme wells
PfHsp40 rescue = rescue of PfHsp40-mediated yeast toxicity; AID 504582; growth rescue, % at 12.5 µM; 0.68% of 340,000 active; S. cerevisiae expressing PfHsp40, growth rescue, ATP luminescence; in the data active means growth rescue above about 28%, passing the limit was not always enough; inconclusive means no clear call, values can overlap the other calls;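 further: yeast W303a lacking pdr1 and pdr3 grown in galactose medium; growth measured after three days at 30 °C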
Sa RN4220 lethal = S. aureus RN4220 growth inhibition; inhibition, % (concentration not given with the values); OD600, 16 h; AID 1259311; 0.33% of 330,000 active; in the data active means inhibition above about 85%;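 further: plate controls were untreated cells for no effect and reference antibiotic for full effect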
Starred values were filed as active, the others as inactive; u = inconclusive; x = no result given; + = active, no number. Rows were chosen to be rich in hits. Some 1.6% of all compounds tested hit in one or more screens of this group.

SMILES	Sa ugtP lethal	BJeLR viability	CCHF vOTU inh	PfHsp40 rescue	Sa RN4220 lethal
CCNC(=O)CN(c1ccc(Cl)cc1)S(=O)(=O)c1ccccc1	-8	0	3	0	2
O=C(CCCCCCCCCCC(=O)NCc1cccnc1)NCc1cccnc1	4	74*	2	-1	2
COc1ccc(C2CC(=O)C=C(c3cccc(C#N)c3)C2)cc1 (stereo not drawn)	-8	x	x	x	7
CCOC(=O)c1ccc2c(c1)n(CC)c(/C=C/N(C)c1ccccc1)[n+]2CC	6	9	-18	-1	19
Cc1cc(NN=Cc2ccc(O)c(C)c2O)nc(-c2ccccc2O)n1	98*	x	x	x	99*
CCCCCn1c(=O)c(C(=O)Nc2ccccc2S(N)(=O)=O)c(O)c2ccccc21	100*	3	11	1	100*
COc1cc(C(=O)/C=C/c2cccnc2)c([N+](=O)[O-])cc1OC	x	55*	11	2	x
COc1ccccc1/C=C/C=NNC(=O)c1cc(-c2ccco2)[nH]n1	-4	x	x	x	-1
CCn1c(=O)c(C(=O)NCCc2ccc(OC)c(OC)c2)c(O)c2ccccc21	-4	9	-1	10	9
C=CCC(CC(=O)N(CCO)Cc1ccccc1)C(=O)NCCOC(=O)C(CC=C)Cc1ccc(F)cc1 (stereo not drawn)	-17	x	x	x	3
CN=c1scc(C)n1N=Cc1ccc(O)cc1	-1	x	x	x	2
COC1C(OC(N)=O)C(O)C(Oc2ccc3c(O)c(NC(=O)c4ccc(O)c(CC=C(C)C)c4)c(=O)oc3c2C)OC1(C)C (stereo not drawn)	99*	x	x	x	100*
Cc1nc2c(F)c(F)c(C(F)(F)F)c(F)c2[nH]1	2	2	7	88*	0
CCOC(=O)c1cnc(-n2nc(C)cc2C)nc1NCCc1ccccc1	-7	9	9	65*	10
NC(N)=NN=Cc1ccc(OCc2ccccc2Cl)cc1	101*	x	x	x	100*
O=c1[nH]c(CN2CCN(c3ccc(O)cc3)CC2)nc2scc(-c3ccc(Cl)cc3)c12	7	30	-5	0	4
Cc1ccccc1-[n+]1c(-c2ccccc2)cc(-c2ccccc2)cc1-c1ccccc1	101*	25	0	5	100*
Cc1nc(N)nc(N)c1CCCc1ccc(Cl)c(Cl)c1	2	57*	9	0	19
CCOc1ccc(NC(=O)C2CCCN(S(=O)(=O)c3ccc4[nH]c(=O)ccc4c3)C2)cc1 (stereo not drawn)	2	6	-7	49*	6
Cc1nn(C)c(C)c1NC(=O)Nc1ccc(Cl)c(Cl)c1	89	3	0	-2	+
Nc1nn2c(-c3ccccc3)cc(=O)[nH]c2c1N=Nc1ccc(O)cc1	39	-2	-8	1	15
S=C(NC1CCCC1)N1CCN(c2cccc(Cl)c2)CC1	-10	-3	-7	47*	2
O=C(O)CCCN1C(=O)/C(=C\c2ccc(-c3nc4ccccc4s3)o2)SC1=S	100*	5	11	1	47
COc1ccc(C2=CC(=O)CC(c3ccc(Cl)cc3)C2)cn1 (stereo not drawn)	1	x	x	x	2
Cc1cccc(C(=O)NN=Cc2ccc3c(c2)OCO3)n1	8	x	x	x	-1
SMILES	Sa ugtP lethal	BJeLR viability	CCHF vOTU inh	PfHsp40 rescue	Sa RN4220 lethal
CC(CC(=O)Nc1ccc(N(C)C)cc1)=NNC(=O)c1ccccc1O	-7	x	x	x	1
COc1ccc(C(=O)On2c(-c3ccc(Br)cc3)nc3ccccc3c2=O)cc1	-18	-2	1	375*	4
COc1ccc(N(CC(=O)NC2CCCCC2)S(=O)(=O)c2cccs2)cc1	7	x	-7	-1	4
Cc1cc(C)cc(N2C(=O)NC(=O)C(=Cc3cc(C)n(C)c3C)C2=O)c1	-10	x	x	x	-1
CCC(=NNC(=O)CSCc1ccccc1Cl)c1ccc2c(c1)OCCO2	12	x	x	x	0
O=[N+]([O-])c1ccc(Cl)c(C=NN2CCN(c3ccccc3)CC2)c1	-28	x	x	x	0
Cc1ccc(NC(=O)[C@H](Cc2c[nH]c3ccccc23)NC(=O)[C@@H]2Cc3ccccc3CN2)c(C)c1	-4	65*	3	2	1
CC(C)c1c(C(=O)NN=Cc2ccc(C(F)(F)F)cc2)nnn1-c1nonc1N	-7	x	x	x	-1
COC[C@H]1OC(=O)c2coc3c2[C@@]1(C)C1=C(C3=O)[C@@H]2CCC(=O)[C@@]2(C)C[C@H]1OC(C)=O	x	x	1	123*	x
CNc1ccc2oc(CC3O[C@@]4(CCC3C)OC(C(C)C(=O)c3ccc[nH]3)C(C)CC4C)nc2c1C(=O)O (stereo partly drawn)	100*	x	x	x	96*
[O-]c1ccccc1-[n+]1c(-c2ccccc2)cc(-c2ccccc2)cc1-c1ccccc1	100*	63*	6	2	101*
CCc1ccc(-c2cc(C(=O)NN=Cc3ccco3)[nH]n2)cc1	-6	x	x	x	2
O=C(/C=C/c1ccc2c(c1)OCO2)c1c(O)n(CCC2=CCCCC2)c(=O)[nH]c1=O	100*	x	3	5	100*
O=C(CN1c2ccccc2Sc2ccccc21)NNC(=O)Nc1ccc(Cl)c(Cl)c1	101*	-7	-9	2	100*
Cc1ccc(C=NNc2nc(N3CCCCC3)nc(N3CCCCC3)n2)o1	2	x	x	x	2
CC(C)n1c(NCCO)nc2ccccc21	0	-2	-2	u	3
CCOC(=O)c1c2c3c(cccc3n(C)c1=O)C(=O)c1ccccc1-2	x	-15	17	3	x
O=C(O)c1cn(C2CCCCC2)c2ccccc2c1=O	17	-9	-8	2	-9
Cc1cccc(C)c1N=Nc1c(C)cc(O)cc1C	85	24	16	782*	-12
Cc1cc(Cl)ccc1OC(C)C(=O)Nc1ccc(C(=O)Nc2ccccc2C(=O)O)cc1 (stereo not drawn)	10	-3	19	52*	29
O=C(NN=Cc1ccc(-c2cccc(C(F)(F)F)c2)o1)c1ccccc1Br	90*	x	x	x	11
COc1ccc(-[n+]2c(-c3ccccc3)cc(-c3ccc(C)cc3)cc2-c2ccccc2)cc1	x	72*	11	-1	x
COc1cc(N=C2C(=O)N3c4c(cccc42)C(C)=CC3(C)C)cc(OC)c1	-2	1	4	-1	6
O=C(O)COc1c(Cl)cc(C=C2NC(=O)NC2=O)cc1Br	-3	x	x	x	4
CCC(C)c1ccc(O)c(NC(=S)NC(=O)c2cccnc2)c1 (stereo not drawn)	7	-1	-3	54*	14
SMILES	Sa ugtP lethal	BJeLR viability	CCHF vOTU inh	PfHsp40 rescue	Sa RN4220 lethal
C[C@H]1c2cccc(O)c2C(O)=C2C(=O)[C@]3(O)C(O)=C(C(N)=O)C(=O)[C@@H](N(C)C)C3[C@@H](O)C21 (stereo partly drawn)	x	7	4	0	x
O=C1ON=C(c2ccccc2)/C1=C\c1ccco1	-3	1	1	0	2
COc1cc(C=NNc2ccc([N+](=O)[O-])cn2)cc(OC)c1O	11	x	x	x	-1
CC1=NN(c2ccc(C)cc2)C(=O)/C1=C/c1ccc(-c2cc([N+](=O)[O-])ccc2O)o1	85*	0	-2	-2	39
Cc1ccc(CN(C)C(=O)c2cc(COc3cccc(C(F)(F)F)c3)on2)o1	5	-6	10	6	5
CC1CCC(C(C)C)C(OC(=O)Cn2c(-c3ccccc3)[n+](C)c3ccccc32)C1 (stereo not drawn)	100*	-1	12	-1	99*
O=C(Nc1ccc(Cl)cc1)NC1CCCCC1Cc1ccco1 (stereo not drawn)	-22	-12	0	226*	7
CCC(C)Sc1cc(-c2nc3cc(C)ccn3c2NC2CCCCC2)ccc1OC (stereo not drawn)	4	x	20	-1	0
O=c1oc2ccccc2c(O)c1/C=C1\C=Nc2ccccc21	29	-3	9	110*	37

Compound activity: PubChem BioAssay, several laboratories
